For 23 compounds, Potency results are on record in PubChem BioAssay (Tox21).

SMILES strings stand for the structures. Inconclusive results are not listed. Calls of active or inactive are those of the source. Unless noted, the call rests on the fitted dose curve; in most records, active means well fitted curve in the direction sought with a large enough effect in the repeat runs; inconclusive means weak or mixed curves; inactive means no such curve, though single readings can be large; an effect the other way counts as inactive or inconclusive.

A short description of assay [1]: qHTS assay to identify small molecule agonists of the TGF-beta/Smad signaling pathway - cell viability counter screen (AID 1346829). Further: nearly all actives have a fitted effect of over 45% in size. Further: potency means the concentration at half of the fitted maximal effect. Summed up:
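Same-well cytotoxicity: CellTiter-Glo added after the 2 hr room-temperature beta-lactamase substrate step, luminescence measured 30 min later; cells had 5 hr of compound at 37 C.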
On the technique in general: In qHTS, concentration-response curves come from the screen itself.

A short description of assay [2]: Human pregnane X receptor (PXR) small molecule agonists, qHTS cell viability counter screen (AID 1346977). Further: nearly all actives have a fitted effect of over 50% in size. Further: potency means the concentration at half of the fitted maximal effect. Summed up: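 In each well, the PXR reporter HepG2 line was checked for viability: CellTiter-Fluor reagent added 23hr post-dosing, fluorescence read after 1hr incubation at 37C.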
The nature of assay [3]: Caspase-3/7 induction in HepG2 cells by small molecules, qHTS assay (AID 1346978). Further: nearly all actives have a fitted effect of over 15% in size. Further: potency means the concentration at half of the fitted maximal effect. Summed up:
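Caspase-3/7 induction was measured by Caspase-Glo 3/7 luminescence (30 min, room temperature) after a 17 hr compound exposure of wild-type HepG2 cells seeded at 2,000 per well and pre-incubated 5 hr.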

The target of assay [4] is Thyrotropin-releasing hormone receptor (Homo sapiens) (UniProt P34981). In words: qHTS assay to identify small molecule antagonists of the thyrotropin-releasing hormone receptor (TRHR) signaling pathway (AID 1346877; active means well fitted inhibition curve with a large enough effect in the repeat runs, not every such curve was filed as active; further: series mostly up to about 51 µM). The method in brief: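 Human TRHR in HEK293 cells; inhibition of the intracellular calcium rise triggered by 1 nM TRH was followed by fluorescence over 3 min. Compounds were run at 15 concentrations, three replicates each.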
Thyrotropin-releasing hormone receptor (Homo sapiens), sequence (P34981 whole entry, looked up): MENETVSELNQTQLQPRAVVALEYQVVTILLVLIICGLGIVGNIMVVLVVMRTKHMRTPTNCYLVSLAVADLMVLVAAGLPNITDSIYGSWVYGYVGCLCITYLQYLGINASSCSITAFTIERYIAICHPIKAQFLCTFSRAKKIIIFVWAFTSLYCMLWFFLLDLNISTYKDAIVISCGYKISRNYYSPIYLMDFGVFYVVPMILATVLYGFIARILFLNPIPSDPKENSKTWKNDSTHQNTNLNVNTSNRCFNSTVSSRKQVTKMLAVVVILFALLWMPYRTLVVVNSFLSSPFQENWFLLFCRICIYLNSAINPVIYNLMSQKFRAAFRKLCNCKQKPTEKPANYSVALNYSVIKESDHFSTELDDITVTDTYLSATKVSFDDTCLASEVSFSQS

Assay [5] has the same target. In words: qHTS assay to identify small molecule agonists of the thyrotropin-releasing hormone receptor (TRHR) signaling pathway (AID 1346891; calls by dose curve; further: potency means the concentration at half of the fitted maximal effect; on activation: series mostly up to about 58 µM). The method in brief:
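Readout was intracellular calcium fluorescence in TRHR-Hek293 cells. Cells were incubated 18 h, dye-loaded 2 h at 37 °C, and treated with compound in agonist mode.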

The nature of assay [6]: qHTS assay to identify small molecule agonists of the progesterone receptor (PR) signaling pathway - cell viability counter screen (AID 1346799; calls by dose curve; further: nearly all actives have a fitted effect of over 45% in size; further: potency means the concentration at half of the fitted maximal effect). The method in brief:
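Multiplexed viability read: CellTiter-Glo luminescence, 30 min RT, following LiveBLAzer FRET measurement on PR-UAS-bla HEK293T cells exposed to compounds 16 hr.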

The nature of assay [7]: qHTS assay to identify small molecule antagonists of the TGF-beta/Smad signaling pathway - cell viability counter screen (AID 1346824). Further: nearly all actives have a fitted effect of over 50% in size. Further: potency means the concentration at half of the fitted maximal effect. Summed up: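 Cytotoxicity counter-screen run in the same wells as the beta-lactamase Smad reporter read: CellTiter-Glo luminescence after 30 min at room temperature. HEK 293T SBE-bla cells had 5 hr compound exposure at 37 C with TGF-beta1 (0.25 ng/mL stock).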

Assay [8] can be described thus: qHTS assay to identify small molecule agonists of the TGF-beta/Smad signaling pathway (AID 1346859; active means well fitted activation curve with a large enough effect in the signal ratio in the repeat runs, not every such curve was filed as active; the % refers to the signal ratio; further: series mostly up to about 77 µM). Summed up: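 Screening used HEK 293T SBE-bla cells at 4,000/well. Test agents: 5 hr, 37 C. Detection: FRET substrate, 2 hr RT, then excitation 405 nm with emissions at 460 and 530 nm.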

Turning to `Cc1[nH]nc2c1N=C(c1ccccc1Cl)c1cc([N+](=O)[O-])ccc1N2`, the results for the Potency in assay [1], in assay [2] and in assay [3] were 4.36 µM (active), 13.7 µM (active) and 17.2 µM (active), respectively.

In the case of `CCCC(=O)OC[C@@H](OC(=O)CCC)[C@@H](OC(=O)CCC)[C@H](Cn1c2nc(=O)[nH]c(=O)c-2nc2cc(C)c(C)cc21)OC(=O)CCC`, the Potency result in assay [1], in assay [4] and in assay [3] was “inactive” throughout. Further, the Potency in assay [5] is 13.5 µM (active).

For the compound `CCCCCCCC/C=C/CCCCCCCC1=NCCN1CCO`, the results for the Potency in assay [6], in assay [2] and in assay [3] were 61.1 µM (active), 68.6 µM (active) and 43.3 µM (active), respectively. The Potency result in assay [1], in assay [4] and in assay [5] was “inactive” in each case.

On to `Cc1cc(O)c(C(C)(C)C)cc1C(C)(C)C`, for which the Potency is 48.6 µM (active) in assay [6], 49 µM (active) in assay [1] and 61.1 µM (active) in assay [3]. The Potency result in assay [5] was “inactive”.

For `CC(C)OC(=O)c1cc2c(OCC(O)CNC(C)(C)C)cccc2[nH]1` (stereo not given), the Potency result in assay [7], in assay [1], in assay [4], in assay [5] and in assay [3] was “inactive” throughout.

`Cc1ccc2oc(CN(Cc3ccccc3)C(=O)Nc3c(F)cc(F)cc3F)c(-c3ccc(Cl)cc3)c2c1`: the Potency entry in assay [7], in assay [1], in assay [8], in assay [4], in assay [5] and in assay [2] was “inactive” in each case. Also, in assay [3], the Potency entry is “inactive”.

On to `CCCCC(CC)COP(=O)(O)OCC(CC)CCCC` (stereo not given), for which the Potency result in assay [7], in assay [1], in assay [8], in assay [4], in assay [5] and in assay [3] was “inactive” throughout.

For the compound `C=C(C)C(=O)OCC[N+](C)(C)C`, the Potency result in assay [6], in assay [7], in assay [1], in assay [2] and in assay [3] was “inactive” each time.

Turning to `CCCCCCCC[N+](CCCCCCCC)(CCCCCCCC)CCCCCCCC`, the Potency in assay [7] is 48.9 µM (active); in assay [1] it was 43.6 µM (active); in assay [2] it was 5.44 µM (active); in assay [3], 15.3 µM (active). Further, the Potency result in assay [4] and in assay [5] was “inactive” each time.

With `C/C=C1/C(=O)C[C@H]2[C@@H]3CCC4=CC(=O)CC[C@]4(C)[C@H]3CC[C@]12C`, the Potency entry in assay [7] and in assay [1] was “inactive” throughout.

Consider `[Cl][Bi]([Cl])([c]1ccccc1)([c]1ccccc1)[c]1ccccc1`, for which the values for the Potency in assay [6] and in assay [2] were 1.71 µM (active) and 3.83 µM (active), respectively. Besides, the Potency result in assay [3] was “inactive”.

For the compound `CC(C)C(C)(C)C(C)(C)C(C)(C)S`, the Potency result in assay [7], in assay [1], in assay [8], in assay [4], in assay [5] and in assay [2] was “inactive” throughout. The Potency entry in assay [3] is “inactive”.

Turning to `OCCN(CCO)c1nc(N2CCCCC2)c2nc(N(CCO)CCO)nc(N3CCCCC3)c2n1`, the Potency result in assay [7], in assay [1], in assay [4] and in assay [3] was “inactive” each time. Besides, in assay [5], the Potency was 12 µM (active).

Turning to `CC(C)(C)c1ccc(C(=O)CCCN2CCC(OC(c3ccccc3)c3ccccc3)CC2)cc1`, the Potency in assay [7] is 21.3 µM (active); in assay [1] it was 23.9 µM (active); in assay [2], 21.1 µM (active); in assay [3] it was 29.8 µM (active).

As for `CC1=C(C(=O)OC(C)C)C(c2cccc([N+](=O)[O-])c2)C(C(=O)OC2CN(C(c3ccccc3)c3ccccc3)C2)=C(N)N1` (stereo not given), the Potency entry in assay [7], in assay [8], in assay [4] and in assay [5] was “inactive” in each case. In assay [2], the Potency is 16.8 µM (active).

As to `Oc1cccc(-c2c3nc(c(-c4cccc(O)c4)c4ccc([nH]4)c(-c4cccc(O)c4)c4nc(c(-c5cccc(O)c5)c5ccc2[nH]5)CC4)C=C3)c1`, the Potency result in assay [7], in assay [1], in assay [8] and in assay [3] was “inactive” in each case. In assay [2], the Potency is 15 µM (active).

For the compound `O=C(NOCC1CC1)c1ccc(F)c(F)c1Nc1ccc(I)cc1Cl`, the Potency result in assay [7], in assay [1], in assay [4], in assay [5] and in assay [3] was “inactive” in each case. Moreover, in assay [2], the Potency was 18.8 µM (active).

Consider `Clc1ccc2n[nH]nc2c1`, for which the Potency entry in assay [1], in assay [8], in assay [4], in assay [5], in assay [2] and in assay [3] was “inactive” throughout.

`CCOC(=O)O[C@H](C)OC(=O)c1ccc2c(c1)cc(C(=O)NC1CCN(C(C)C)CC1)n2Cc1cc(-c2ccc(Cl)s2)on1`: the Potency in assay [6] is 22.7 µM (active); in assay [1], 45.8 µM (active); in assay [2] it was 45.4 µM (active); in assay [3], 45.4 µM (active). Also, the Potency result in assay [4] and in assay [5] was “inactive” throughout.

As for `S=c1[nH]c2ccccc2s1`, the Potency entry in assay [7], in assay [1], in assay [4], in assay [5] and in assay [3] was “inactive” throughout.

Turning to `Cc1cc(=O)oc2cc(N(C)C)ccc12`, the Potency entry in assay [7], in assay [1], in assay [4], in assay [5] and in assay [3] was “inactive” throughout.

Take `Nc1ccccc1O`: the Potency entry in assay [7], in assay [1], in assay [4], in assay [5] and in assay [3] was “inactive” in each case. In assay [2], the Potency was 60.3 µM (active).

On to `O=C(Nc1cccc(C(F)(F)F)c1)c1cc(Br)cc(Br)c1O`, for which the Potency entry in assay [4], in assay [5] and in assay [3] was “inactive” each time. Besides, the Potency in assay [2] was 2.73 µM (active).
